Assay outcomes (PubChem BioAssay)
Shown are actives, neighbours in structure and some others; about 3.1% of the full set was active somewhere.
Bead autofluor: flagged as autofluorescent in microsphere protease counterscreen; AID 624483; fluorescence intensity (test concentration not listed); compound autofluorescence counterscreen, microsphere flow cytometry; stronger effect = higher value; 360,000 tested, 3.1% active; in the data active = fluorescence intensity above about 16000; inconclusive = no clear call, values can overlap the other calls
BoNT F protease: BoNT F light chain protease inhibition; Multiplex microsphere protease cleavage assay, flow cytometry; inhibition, % at 10 µM; 360,000 tested, 0.22% active; AID 588497; in the data active = inhibition above about 35%, passing the limit was not always enough; inconclusive = no clear call, values can overlap the other calls
BoNT-A LC inh2: BoNT A light chain protease inhibition; inhibition, % at 10 µM; multiplex microsphere protease substrate cleavage, flow cytometry; 360,000 tested, 0.17% active
Anthrax LF prot: anthrax lethal factor protease inhibition | multiplex microsphere protease cleavage assay, LF | 360,000 tested, 0.12% active | inhibition, % at 10 µM | AID 588501 | P15917
SSB-PriA inh: inhibitors of Klebsiella pneumoniae PriA binding to SSB C-terminal tail; 430,000 tested, 0.6% active; inhibition, % at 33 µM; AlphaScreen SSBct-PriA binding, biotinylated peptide; in the data active = inhibition mostly above about 37%, no sharp cut-off; inactive = mostly below about 20%
Hits are given with their value; . = inactive; ? = inconclusive; / = no result shown; ! = a repeat was not active. Rule as the data show it, unless noted: active = inhibition above about 30%; inconclusive = no clear call, values can overlap the other calls; inactive = below that.

SMILES | Bead autofluor | BoNT F protease | BoNT-A LC inh2 | Anthrax LF prot | SSB-PriA inh
CCN(CC)C(=O)CSc1nc(N)c(C#N)c(-c2cccs2)c1C#N | 21936 | . | ? | . | .
O=S(=O)(Nc1ncccn1)c1ccc(Cl)cc1 | / | / | / | / | .
COc1ccc(C)cc1NC(=O)CSc1nnc(-c2ccccn2)n1Cc1ccco1 | 21479 | . | ? | . | .
Cc1cc2n(n1)SC(Nc1cc(Cl)ccc1Cl)N2 (stereo not given) | 20196 | . | . | . | .
CN1CC(c2ccccc2Cl)C2(COc3ccccc3C2=O)C12C(=O)Nc1ccccc12 (stereo not given) | 20126 | . | . | . | .
O=C(c1nccnc1-c1nc2ccccc2s1)N1CCN(c2cccc(Cl)c2)CC1 | / | / | / | / | .
COc1ccc(C(=O)NC(=S)NNC(=O)c2cnccn2)cc1 | . | . | . | . | .
COc1ccc(NC(=O)CSc2nnc(-c3ccccn3)n2N)cc1 | . | 35 | 34 | . | 59
O=S(=O)(N=S1CC=CCN1S(=O)(=O)c1ccccc1)c1ccccc1 (stereo not given) | / | / | / | / | .
Cc1cc(C)nc(N2CCCC(C(=O)Nc3cc(F)ccc3C)C2)n1 (stereo not given) | 22529 | . | . | . | .
Cn1nc(N2CCCC(C(=O)Nc3c[nH]c(=O)[nH]c3=O)C2)ccc1=O (stereo not given) | / | / | / | / | .
O=C(Cc1ccc(F)cc1)N1CCN(Cc2nc(-c3ccc(F)cc3)cs2)CC1 | / | / | / | / | .
Cc1ccccc1OCC(=O)N1CCC(S(=O)(=O)c2nncn2C)CC1 | / | / | / | / | .
CC(C)(C)NC(=O)CN(C(=O)CS(=O)CC(=O)Nc1ccc(F)cc1)c1ccc(Cl)cc1 (stereo not given) | 20135 | . | ? | . | .
O=C(COC(=O)c1ccccc1N1C(=O)C2C3CCC(C3)C2C1=O)c1ccccc1 (stereo not given) | . | . | . | . | .
O=C(NCC1(c2cccs2)CCOCC1)c1cc(Br)cs1 | / | / | / | / | .
COCCNC(=O)c1c(NC(=O)c2ccc(Br)o2)n(Cc2ccccc2)c2nc3ccccc3nc12 | . | . | 35 | . | .
COc1ccc(CCNC(=O)c2cnn(-c3ccc(C)c(C)c3)c2NC(=O)c2ccco2)cc1OC | 22833 | . | ? | . | .
CN1CCN(C2=CC3=CC(=C(C#N)C#N)CCC3CC2)CC1 (stereo not given) | 17359 | . | . | . | .
O=C(NC1(C(F)(F)F)NC(=O)N(Cc2cccnc2)C1=O)c1ccc(F)cc1 (stereo not given) | 23016 | . | . | . | .
C#CCN(C#N)c1nc(NCC)nc(NC(C)C)n1 | 23207 | . | . | . | .
C#CCOc1c(Br)cc(C=NNC(=O)CN2CCOCC2)cc1OCC | / | / | / | / | .
CS(=O)(=O)NCCSCc1c(F)cccc1Cl | . | . | . | . | .
Cc1cccc(NC(=O)N2CC(N3C(=O)C4CC=CCC4C3=O)C2)c1 (stereo not given) | / | / | / | / | .
O=C(Cn1cnc2c(cnn2C2CCS(=O)(=O)C2)c1=O)c1ccc(F)cc1 (stereo not given) | / | / | / | / | .
SMILES | Bead autofluor | BoNT F protease | BoNT-A LC inh2 | Anthrax LF prot | SSB-PriA inh
CSc1nc2ccc(S(=O)(=O)N(C)C)cc2s1 | 20777 | . | ? | . | .
C=C1C(=O)OC2/C=C(/CO)CC/C=C(/CO)CC(OC(=O)C(C)C)C12 (stereo not given) | / | / | / | / | .
Cc1cc(C)c2[nH]c(=O)c(CN(CC3CCCO3)S(=O)(=O)c3ccc4c(c3)OCCO4)cc2c1 (stereo not given) | 21471 | . | . | . | .
O=C(Cn1c(C(F)(F)F)nc2ccccc21)NCCN1CCCC1 | 22679 | . | . | . | .
CCc1c(C)c2ccc(OCC(=O)OC)cc2oc1=O | 17530 | . | ? | . | .
O=C(O)CN1C(=O)/C(=C\c2cc([N+](=O)[O-])ccc2OCc2ccccc2Cl)SC1=S | . | . | . | 32.3 | .
O=C(NCC1(O)CCc2ccccc21)c1ccccc1Br (stereo not given) | / | / | / | / | .
O=C(Cl)c1ccc(S(=O)(=O)N2CCCC2)cc1 | / | / | / | / | .
COc1ccc(OC)c(NC(=O)c2nc(S(C)(=O)=O)ncc2Cl)c1 | / | / | / | / | .
CCOc1ccc(Oc2cc(C)nc(SC)n2)nn1 | . | . | . | . | .
CC(C)C(=O)NC(=S)/C=C1/N(C)c2ccccc2C1(C)C | . | . | . | . | .
COc1cccc(OC)c1-c1nn2c(-c3ccco3)nnc2s1 | 20967 | . | . | . | .
Nc1c(C(=O)NCc2ccccc2)nnn1Cc1ccccc1 | . | . | . | . | 98
CC1(C)N=C(c2ccc(Cl)cc2Cl)C(=O)N1 | 22553 | . | . | . | .
O=C(COC(=O)C1CC1)c1c[nH]c2ccccc12 | 19998 | . | . | . | .
CC(C)CS(=O)(=O)NCC(c1ccsc1)N(C)C (stereo not given) | / | / | / | / | .
Cc1ccc(CNC(=O)c2ccccc2N)cc1 | 19203 | . | . | . | .
CCOC(=O)c1[nH]c(C)c(C(=O)N(C)C)c1C | . | . | . | . | .
O=C(NCC(=O)N1CCOC(c2ccccc2)C1)C(=O)NCc1ccc(F)cc1 (stereo not given) | / | / | / | / | .
Cc1ccccc1CSCCNS(C)(=O)=O | 17003 | . | . | . | .
COc1ccc(N2CCN(C(=O)c3ccc(COc4ccc([N+](=O)[O-])cc4)o3)CC2)cc1 | . | . | . | . | 40
Cc1cc(C)n2c(SCc3ccc(C#N)cc3)nnc2n1 | 22207 | . | . | . | .
O=C(C1CC(=O)N(c2cccc(Br)c2)C1)N1CCN(CCn2ccnc2)CC1 (stereo not given) | / | / | / | / | .
COc1ccc(-n2c(SC)nc3sc4c(c3c2=O)CCN(C)C4)cc1 | . | . | . | . | .
O=C(O)CCSc1ccc([N+](=O)[O-])cc1[N+](=O)[O-] | . | . | . | . | .
SMILES | Bead autofluor | BoNT F protease | BoNT-A LC inh2 | Anthrax LF prot | SSB-PriA inh
COc1cnc(-c2ccccn2)nc1Cl | / | / | / | / | .
O=C(NCc1ccc(F)cc1)N1CCC[C@H](Cc2nc(-c3cnccn3)no2)C1 | / | / | / | / | .
COc1ccc(C2C(C(C)=O)=C(O)C(=O)N2Cc2ccccc2)c(OC)c1 (stereo not given) | . | . | . | . | .
Cc1ccc(/C=C/S(=O)(=O)NCC#CCOc2ccccc2C(N)=O)cc1 | / | / | / | / | .
O=C(Cn1cc(SCc2cccc3ccccc23)c2ccccc21)N1CCCCCC1 | / | / | / | / | .
NS(=O)(=O)c1ccc(CNC(=O)/C=C/c2cccc([N+](=O)[O-])c2)cc1 | 19057 | . | . | . | .
C=CCn1c(=O)c2c3c(sc2n2c(Nc4ccc(C(=O)OCC)cc4)nnc12)CCCC3 | 17959 | . | . | . | .
c1cncc(Nc2nc(-c3ccncc3)cs2)c1 | 18714 | . | . | . | .
CCOc1ccccc1C(=O)NC(C(=O)OCC(=O)NNC(=O)c1cccs1)C(C)C (stereo not given) | . | . | . | . | /
Cc1nc2cc(-c3cccs3)[nH]n2c(=O)c1C | 17502 | . | . | . | .
COc1ccc(S(=O)(=O)NCCn2ccnc2C2CC2)cc1C | / | / | / | / | .
CC(=O)Nc1ccc(SCC(=O)N2CCCc3ccccc32)nn1 | / | / | / | / | .
CCCCNC(=O)COC(=O)c1ccc(NS(=O)(=O)c2ccc3c(c2)OCCO3)cc1 | 21536 | . | . | . | .
COc1ccc(N2C(=O)c3ccccc3NC23C(=O)N(C)c2ccccc23)cc1 (stereo not given) | 17048 | . | . | . | .
COc1ccc(Oc2nc(-c3ccccn3)ncc2OC)cc1 | . | . | . | . | .
